# Experimental data taken from PubChem BioAssay (EPA / NIEHS).
# Records with an inconclusive call do not appear. Active and inactive are the calls of the source. The calls were made as follows, unless noted: active = hit-call score of the fitted dose curve at least 0.9, where 1 is the maximum; inactive = score below 0.9.
# What was measured:
# [1] = CCTE_Harrill_HTTr_Apoptosis_MCF7: CCTE's 6-hour Apoptosis Assessment for the High-Throughput Transcriptomics (HTTr) Platform, in MCF-7 cells cultured in DMEM + 10% fetal bovine serum, Harrill Lab (AID 2284011)
# Outline: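 Apoptosis in MCF-7 cells grown in DMEM with 10% fetal bovine serum was scored after a six hour exposure by high content imaging of caspase-3/7 activation (CellEvent Caspase 3/7 Green), with DMSO serving as negative control and baseline.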
# [2] = CCTE_Shafer_MEA_acute_burst_number: CCTE's Neural Acute Assay for Single-Electrode Bursts, Shafer Lab (AID 2284013)
# Outline: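 Spontaneous network activity of primary rat cortical neurons was recorded extracellularly on microelectrode arrays at 37 C, with 40-min periods before and during exposure to 0.03-40 uM compound on DIV 13 or 15.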
# [3] = CCTE_Shafer_MEA_acute_burst_duration_mean: CCTE's Neural Acute Assay for Mean Burst Duration, Shafer Lab (AID 2284014);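 also: hits are decreases in mean burst duration relative to DMSO controls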
# Outline: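 Read-out is the per-well percent change in mean burst duration (first to last spike within a single-electrode burst) between 40-min recordings before and after compound. Cultures were primary rat cortical neurons on MEAs, dosed at 0.03-40 uM on DIV 13 or 15.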
# [4] = CCTE_Shafer_MEA_acute_interburst_interval_mean: CCTE's Neural Acute Assay for Mean Interburst Interval, Shafer Lab (AID 2284016);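 also: percent change of mean interburst interval versus each well's own pre-dose baseline; curves fitted for decrease in interburst interval relative to DMSO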
# Outline: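 Percent change in mean single-electrode interburst interval was calculated per well from 40 min recordings before and after compound (0.03-40 uM). Recordings were made at 37 C on rat cortical cultures at DIV 13 or 15, with spikes detected at 8x rms threshold.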
# [5] = CCTE_Shafer_MEA_acute_burst_percentage_mean: CCTE's Neural Acute Assay for Percentage of Spikes in a Burst, Shafer Lab (AID 2284017);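 as to AC50: curve fitted for loss of signal so potency reflects decreased burst percentage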
# Outline: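 Well-level mean burst percentage from a 40-min recording after compound (0.03-40 uM) expressed as percent change from a 40-min baseline at 37C. Cultures: primary rat cortical neurons on MEA, dosed on DIV 13 or 15; fitted downward relative to DMSO.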
# [6] = CCTE_Shafer_MEA_acute_burst_percentage_std: CCTE's Neural Acute Assay for Standard Deviation of Burst Percentage, Shafer Lab (AID 2284018);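 also: fitted in the negative direction so actives lower burst percentage SD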
# Outline: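 Value is percent change from baseline in the across-electrode SD of spikes-in-bursts percentage, wells with >/= 10 active electrodes. Acute 40-min exposure to 0.03-40 uM on DIV 13 or 15 rat cortical cultures, recorded at 37 C after 40-min baseline.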
# [7] = CCTE_Shafer_MEA_acute_per_network_burst_spike_number_mean: CCTE's Neural Acute Assay for Average Number of Spikes in a Network Burst, Shafer Lab (AID 2284019);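 as to AC50: curve fitted for loss of signal so actives reduce spikes per network burst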
# Outline: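 Read-out is mean spike count per network burst, taken as percent change between a 40-min pre-exposure and a 40-min post-exposure recording per well. Rat primary cortical neurons on MEAs at 37 C, DIV 13 or 15; compounds at 0.03-40 uM.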
# [8] = CCTE_Shafer_MEA_acute_per_network_burst_spike_number_std: CCTE's Neural Acute Assay for Standard Deviation of Number of Spikes in a Network Burst, Shafer Lab (AID 2284020);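 also: fitted for decrease in spike-number SD versus DMSO so actives lower it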
# Outline: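 Spontaneous network activity of primary rat cortical neurons is recorded extracellularly before and after a 40-min compound exposure (0.03-40 uM) at 37 C. The endpoint is the well's percent change in burst spike-number SD.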
# [9] = CCTE_Shafer_MEA_acute_per_network_burst_electrodes_number_mean: CCTE's Neural Acute Assay for Mean Number of Electrodes in a Network Burst, Shafer Lab (AID 2284021);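 also: curves fitted for decreases only so hits reduce electrodes per burst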
# Outline: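 Percent change from baseline in average electrode count per network burst, rat cortical cultures on 48-well MEAs; 40-min recordings each side of exposure, DIV 13 or 15; threshold 8x rms noise; DMSO as negative control.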
# [10] = CCTE_Shafer_MEA_acute_network_burst_percentage: CCTE's Neural Acute Assay for Percentage of Network Bursts, Shafer Lab (AID 2284022);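 also: curves fitted for loss so actives lower network burst percentage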
# Outline: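 On DIV 13 or 15, at least three wells of rat cortical neurons per compound are dosed at 0.03-40 uM. Spontaneous firing is detected at 8x rms noise for 40 min before and after dosing at 37 C. The percent change in network-burst spike share is reported.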
# [11] = CCTE_Shafer_MEA_acute_cross_correlation_area: CCTE's Neural Acute Assay for Area of Cross Correlation, Shafer Lab (AID 2284024);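 also: area under pooled inter-electrode spike cross-correlation near zero lag as percent change from own baseline; curves fitted for loss of cross-correlation area so actives lower synchrony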
# Outline: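 Extracellular recordings from cultured rat cortical neurons measure network synchrony as cross-correlation area; each well's post-compound value (0.03-40 uM, 40 min) is compared with its own 40 min baseline to give percent change.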
# [12] = CCTE_Shafer_MEA_acute_cross_correlation_HWHM: CCTE's Neural Acute Assay for Cross Correlation at Half Width at Half Maximum, Shafer Lab (AID 2284026);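 also: percent change per well from pre-dose baseline in spike cross-correlogram half width; hits are a decrease in cross-correlogram half width relative to DMSO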
# Outline: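 Percent change in cross-correlogram half width at half maximum, narrower meaning more synchrony, was derived per well from paired 40-min recordings before and during exposure to 0.03-40 uM compound in rat cortical cultures at 37 C.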
# [13] = CCTE_Shafer_MEA_acute_synchrony_index: CCTE's Neural Acute Assay for Synchrony, Shafer Lab (AID 2284027);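 also: network synchrony index of spontaneous spiking in primary rat cortical neurons on MEAs; fitted for loss of signal so actives lower synchrony relative to DMSO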
# Outline: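 Primary rat cortical neurons on 48-well MEAs, dosed at 0.03–40 uM on DIV 13 or 15. Spikes are recorded for 40 min at 37C before and after exposure, and synchrony index (0–1) is expressed as percent change from baseline per well.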
# [14] = molecular target: Estrogen receptor (Homo sapiens) (UniProt P03372); test: CCTE_Deisenroth_AIME_384WELL_LUC_Inactive: CCTE's 384-well Estrogen Receptor Transactivation Assay without AIME metabolic competence (ERTA luciferase; metabolism negative), Deisenroth Lab (AID 2284038; active = hit-call score of the fitted dose curve at least 0.9, where 1 is the maximum;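 also: VM7Luc4E2 breast cells given medium preincubated 2 h with S9-free microspheres; hits raise estrogen receptor luciferase signal so potencies reflect agonists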)
# Sequence of Estrogen receptor (Homo sapiens) (P03372 whole entry, looked up): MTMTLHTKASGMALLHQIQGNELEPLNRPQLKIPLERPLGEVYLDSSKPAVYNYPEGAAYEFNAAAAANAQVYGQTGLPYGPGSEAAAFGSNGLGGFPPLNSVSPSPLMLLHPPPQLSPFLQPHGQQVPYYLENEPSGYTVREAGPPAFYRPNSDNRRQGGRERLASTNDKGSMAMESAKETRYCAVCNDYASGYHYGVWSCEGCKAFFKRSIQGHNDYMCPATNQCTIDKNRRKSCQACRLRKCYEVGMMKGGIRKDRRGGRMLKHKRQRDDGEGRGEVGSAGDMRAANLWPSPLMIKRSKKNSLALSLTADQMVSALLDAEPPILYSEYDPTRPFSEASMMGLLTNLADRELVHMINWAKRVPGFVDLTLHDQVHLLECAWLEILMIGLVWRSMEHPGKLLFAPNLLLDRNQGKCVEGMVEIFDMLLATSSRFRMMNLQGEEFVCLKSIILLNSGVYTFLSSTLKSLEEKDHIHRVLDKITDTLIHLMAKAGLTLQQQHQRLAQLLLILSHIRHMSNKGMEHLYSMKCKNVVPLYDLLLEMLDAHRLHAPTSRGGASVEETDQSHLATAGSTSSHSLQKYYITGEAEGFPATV
# Outline: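 Metabolism-negative mode: chemicals (10-point, 0.002–200 uM) held 2 h with alginate-water microspheres, then conditioned medium applied to VM7Luc4E2 cells for 24 h. Luciferase induction referenced to 17beta-estradiol.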
# [15] = molecular target: Estrogen receptor (Homo sapiens) (UniProt P03372); test: CCTE_Deisenroth_AIME_384WELL_LUC_Shift: CCTE's 384-well Estrogen Receptor Transactivation Assay with AIME metabolic competence data shift (ERTA luciferase; difference in metabolism positive and negative), Deisenroth Lab (AID 2284041);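 also: shift is response with S9 minus without S9 so positive means metabolism raised ER signal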
# Outline: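 Test chemicals (0.002–200 uM, 10-point) were pre-incubated 2 h with alginate microspheres containing phenobarbital/beta-naphthoflavone-induced male Sprague Dawley rat liver S9 or water, then medium was transferred to VM7Luc4E2 cells for 24 h luciferase readout; shift = S9-positive minus S9-negative normalized response.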
# [16] = CCTE_Harrill_HTTr_CellCount_MCF7: CCTE's Cell Proliferation Assessment for the High-Throughput Transcriptomics (HTTr) Platform, Harrill Lab (AID 2284012; active = hit-call score of the fitted dose curve at least 0.9, where 1 is the maximum;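 also: cells exposed to compound for six hours; intended direction is loss of nuclei count meaning fewer cells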)
# Outline: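 MCF7 cells exposed 6 hours to an eight-point dilution series; Hoechst-stained nuclei counted by high-content imaging. Bidirectional curve fitting against DMSO baseline.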
# [17] = CCTE_Shafer_MEA_dev_firing_rate_mean: CCTE's Neural Network Formation Assay for Mean Firing Rate, Shafer Lab (AID 2284031);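 as to AC50: curve fitted for loss of firing so AC50 reflects decreased mean firing rate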
# Outline: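 Primary rat cortical neurons on 48-well MEA plates, exposed from plating day 0 with dosing renewed on DIV 5 and 9. Mean well firing rate over active electrodes, recorded days 5, 7, 9, 12, summarised as trapezoidal AUC.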
# [18] = CCTE_Shafer_MEA_dev_active_electrodes_number: CCTE's Neural Network Formation Assay for Number of Active Electrodes, Shafer Lab (AID 2284040; active = hit-call score of the fitted dose curve at least 0.9, where 1 is the maximum;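 as to AC50: potency for loss of active electrodes versus DMSO so lower counts are hits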)
# Outline: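 Primary rat cortical neurons on 16-electrode MEA wells, exposed from day 0 through day 12 with compound renewed at DIV 5 and 9 feeds. Active electrodes (mean firing ≥5 spikes/min) counted at DIV 5, 7, 9, 12; trapezoidal AUC across days, loss-of-signal versus DMSO.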
# [19] = CCTE_Deisenroth_AIME_384WELL_CTox_Active: Cytotoxicity Assessment (CTOX) in CCTE's 384-well Estrogen Receptor Transactivation Assay with AIME metabolic competence (metabolism positive), Deisenroth Lab (AID 2284037; active = hit-call score of the fitted dose curve at least 0.9, where 1 is the maximum;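 also: chemicals first conditioned 2 h by alginate-bound induced rat liver S9 before cells; activity means signal loss indicating cell death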)
# Outline: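 Cytotoxicity in VM7Luc4E2 breast cells, 24 hour, measured as protease-substrate fluorescence loss, after 2-hour metabolic conditioning with induced rat hepatic S9 in alginate microspheres. Concentrations 0.002 - 200 uM, 10 points, bidirectional fitting.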
smiles,measurement,setting,value
O=C(Oc1ccc(Br)cc1)N1CCN2CCC1CC2,outcome,[1],inactive
same,outcome,[2],inactive
same,outcome,[3],inactive
same,outcome,[4],inactive
same,outcome,[5],inactive
same,outcome,[6],inactive
same,AC50,[7],20 µM (active)
same,outcome,[8],inactive
same,outcome,[9],inactive
same,outcome,[10],inactive
same,outcome,[11],inactive
same,outcome,[12],inactive
same,outcome,[13],inactive
same,outcome,[14],inactive
same,outcome,[15],inactive
CC(C)(C)C(O)(CCc1ccc(Cl)cc1)Cn1cncn1 (centres undefined),outcome,[1],inactive
same,outcome,[16],inactive
same,AC50,[2],3.5 µM (active)
same,outcome,[3],inactive
same,AC50,[4],5.9 µM (active)
same,outcome,[5],inactive
same,outcome,[6],inactive
same,AC50,[7],1.22 µM (active)
same,outcome,[8],inactive
same,outcome,[9],inactive
same,outcome,[10],inactive
same,outcome,[11],inactive
same,AC50,[12],20 µM (active)
same,outcome,[13],inactive
same,outcome,[17],inactive
same,AC50,[18],5.02 µM (active)
O=[N+]([O-])c1ccc(Oc2ccc(Cl)cc2Cl)cc1,outcome,[1],inactive
same,outcome,[16],inactive
same,outcome,[2],inactive
same,outcome,[3],inactive
same,AC50,[4],4.1 µM (active)
same,AC50,[5],10.6 µM (active)
same,outcome,[6],inactive
same,outcome,[7],inactive
same,AC50,[8],10.8 µM (active)
same,AC50,[9],20 µM (active)
same,AC50,[10],20 µM (active)
same,outcome,[11],inactive
same,AC50,[12],10.9 µM (active)
same,AC50,[13],10.9 µM (active)
same,outcome,[19],inactive
Clc1ccc(C(c2ccc(Cl)cc2)C(Cl)Cl)cc1,outcome,[1],inactive
same,outcome,[16],inactive
same,AC50,[2],2.56 µM (active)
same,outcome,[3],inactive
same,outcome,[4],inactive
same,AC50,[5],5.41 µM (active)
same,outcome,[6],inactive
same,AC50,[7],2.37 µM (active)
same,AC50,[8],6.77 µM (active)
same,AC50,[9],2.69 µM (active)
same,AC50,[10],7.42 µM (active)
same,outcome,[11],inactive
same,AC50,[12],11.4 µM (active)
same,AC50,[13],4.76 µM (active)
same,AC50,[17],8.59 µM (active)
same,AC50,[18],4.66 µM (active)
CN(C)C(=O)Nc1ccc(Cl)cc1,outcome,[1],inactive
same,outcome,[16],inactive
same,outcome,[19],inactive
OCCCBr,outcome,[19],inactive
same,outcome,[14],inactive
same,outcome,[15],inactive
O=C(N[C@H](c1ccccc1)[C@@H]1CN2CCC1CC2)c1c(Cl)ccc(C(F)(F)F)c1Cl,outcome,[1],inactive
same,outcome,[16],inactive
same,AC50,[2],1.68 µM (active)
same,outcome,[3],inactive
same,outcome,[4],inactive
same,outcome,[5],inactive
same,outcome,[6],inactive
same,outcome,[7],inactive
same,outcome,[8],inactive
same,outcome,[9],inactive
same,outcome,[10],inactive
same,outcome,[11],inactive
same,AC50,[12],18.5 µM (active)
same,outcome,[13],inactive
same,outcome,[19],inactive
CCC(C)c1ccc(O)cc1 (centres undefined),outcome,[1],inactive
same,outcome,[2],inactive
same,outcome,[3],inactive
same,AC50,[4],30 µM (active)
same,AC50,[5],29.6 µM (active)
same,outcome,[6],inactive
same,outcome,[7],inactive
same,AC50,[8],30 µM (active)
same,outcome,[9],inactive
same,AC50,[10],33.9 µM (active)
same,outcome,[11],inactive
same,AC50,[12],30.5 µM (active)
same,AC50,[13],30.5 µM (active)
CCCCCCCCOC(=O)c1ccc(C(=O)OCCCCCCCC)c(C(=O)OCCCCCCCC)c1,outcome,[1],inactive
same,outcome,[16],inactive
same,outcome,[19],inactive
Nc1cc(Cl)cc(C(=O)O)c1Cl,outcome,[1],inactive
same,outcome,[16],inactive
same,outcome,[17],inactive
same,outcome,[18],inactive
ClC1=C(Cl)C2(Cl)C3C(Cl)C=CC3C1(Cl)C2(Cl)Cl (centres undefined),outcome,[1],inactive
same,outcome,[16],inactive
same,AC50,[2],20 µM (active)
same,outcome,[3],inactive
same,outcome,[4],inactive
same,AC50,[5],0.72 µM (active)
same,AC50,[6],20 µM (active)
same,AC50,[7],4.22 µM (active)
same,outcome,[8],inactive
same,AC50,[9],4.31 µM (active)
same,outcome,[10],inactive
same,AC50,[11],4.37 µM (active)
same,outcome,[12],inactive
same,outcome,[13],inactive
same,AC50,[17],4.54 µM (active)
same,AC50,[18],4.27 µM (active)
C1=Cc2cccc3cccc1c23,outcome,[1],inactive
same,outcome,[16],inactive
same,outcome,[17],inactive
same,outcome,[18],inactive
OCCOCCO,outcome,[1],inactive
same,outcome,[16],inactive
same,outcome,[17],inactive
same,outcome,[19],inactive
same,outcome,[14],inactive
same,outcome,[18],inactive
Cc1ccc(N)c(N)c1,outcome,[1],inactive
same,outcome,[16],inactive
same,outcome,[2],inactive
same,outcome,[3],inactive
same,outcome,[4],inactive
same,AC50,[5],20 µM (active)
same,outcome,[6],inactive
same,outcome,[7],inactive
same,outcome,[8],inactive
same,outcome,[9],inactive
same,AC50,[10],9.87 µM (active)
same,outcome,[11],inactive
same,outcome,[12],inactive
same,AC50,[13],20 µM (active)
same,outcome,[19],inactive
